In PubChem BioAssay:
For part of these data: Potency and affinity values are given separately. Activity calls are given as the source filed them.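 How the source made its calls, unless noted: active means hit in primary screen, with calcium signal over 5 SD above buffer well mean in both duplicates; inactive means the rest.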

Assays:
[1] = system: TRPC4 beta (transient receptor potential cation channel C4), mouse; test: activators of mouse TRPC4 channel, confirmation, cell-based, Fluo4 calcium, HEK293 TRPC4beta/mu-opioid, duplicates, 10 µM (AID 2426;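 active means fluorescence ratio normalized to control raised more than 50% in primary screen plus both repeat runs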;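 on activation: percent rise of integrated ratio over buffer wells lacking compound which define 0%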); details: Fluo4 calcium fluorescence, at 10 µM; hits give high values
[2] = system: transient receptor potential cation channel C4 beta (TRPC4), mouse; test: activators of mouse TRPC4 channel, confirmation, cell-based, second round, Fluo4, HEK293 TRPC4beta/mu-opioid, 1 µM (AID 2461;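 active means primary screen active and over 50% activation in each of two duplicate runs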;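 on activation: 0% = wells without test compound as baseline of integrated fluorescence ratio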); details: Fluo4 calcium fluorescence, at 1 µM; hits give high values
[3] = system: TRPC4 (transient receptor potential cation channel C4 beta), mouse; test: positive allosteric modulators of mouse TRPC4, confirmation, cell-based, second round, Fluo-4, HEK293 TRPC4beta/mu-opioid, 1 µM (AID 2554;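 active means primary screen hit whose fluorescence ratio, in both repeats, exceeds the weak agonist control mean by 3 SD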); details: DAMGO EC20, Fluo-4 calcium flux, at 1 µM; hits give high values
[4] = system: TRPC4 beta (transient receptor potential cation channel C4), mouse; test: positive allosteric modulators of mouse TRPC4, confirmation, cell-based, Fluo-4, HEK293 TRPC4beta/mu-opioid (AID 2555;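 active means primary screen hit whose calcium fluorescence ratio, in both repeats, exceeds the weak agonist control mean by 3 SD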); details: DAMGO EC20, Fluo-4 calcium flux, at 10 µM; hits give high values
[5] = biological target: Short transient receptor potential channel 4 (Mus musculus) (UniProt Q9QUQ5); test: inhibitors of mouse TRPC4 channel, confirmation, cell-based, Fluo4, HEK293 TRPC4beta/mu-opioid (AID 2636;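 active means calcium signal cut by more than 3 SD below the full-agonist control yet still positive, in both repeats and the earlier primary screen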); details: DAMGO, Fluo4 calcium flux, at 10 µM; hits give high values
Short transient receptor potential channel 4 (Mus musculus), sequence (Q9QUQ5 whole entry, looked up): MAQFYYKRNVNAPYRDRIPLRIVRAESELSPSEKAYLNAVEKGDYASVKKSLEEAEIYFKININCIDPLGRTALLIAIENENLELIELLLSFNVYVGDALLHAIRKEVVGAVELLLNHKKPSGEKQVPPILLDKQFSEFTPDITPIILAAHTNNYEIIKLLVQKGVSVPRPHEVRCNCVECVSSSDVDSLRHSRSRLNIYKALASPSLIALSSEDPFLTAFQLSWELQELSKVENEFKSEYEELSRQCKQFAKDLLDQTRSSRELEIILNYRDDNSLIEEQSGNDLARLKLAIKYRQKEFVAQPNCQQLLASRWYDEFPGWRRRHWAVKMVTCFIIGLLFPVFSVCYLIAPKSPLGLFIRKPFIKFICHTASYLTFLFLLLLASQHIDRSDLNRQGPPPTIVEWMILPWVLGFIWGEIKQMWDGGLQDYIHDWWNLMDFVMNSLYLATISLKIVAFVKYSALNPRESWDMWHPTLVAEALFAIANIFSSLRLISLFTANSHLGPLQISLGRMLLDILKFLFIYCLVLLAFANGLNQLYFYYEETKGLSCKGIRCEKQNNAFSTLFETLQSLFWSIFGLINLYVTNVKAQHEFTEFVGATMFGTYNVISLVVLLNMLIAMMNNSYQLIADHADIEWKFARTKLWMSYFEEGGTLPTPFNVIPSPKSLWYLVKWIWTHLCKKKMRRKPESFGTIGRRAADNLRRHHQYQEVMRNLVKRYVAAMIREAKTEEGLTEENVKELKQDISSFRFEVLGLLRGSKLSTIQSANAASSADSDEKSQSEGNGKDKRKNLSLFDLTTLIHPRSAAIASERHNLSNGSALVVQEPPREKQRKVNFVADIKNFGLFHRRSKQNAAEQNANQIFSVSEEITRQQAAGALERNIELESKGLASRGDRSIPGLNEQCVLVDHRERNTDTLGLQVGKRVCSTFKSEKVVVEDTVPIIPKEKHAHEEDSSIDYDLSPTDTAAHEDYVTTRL

[6] = biological target: Short transient receptor potential channel 4 (Mus musculus) (UniProt Q9QUQ5); test: inhibitors of mouse TRPC4 channel, confirmation, cell-based, second round, Fluo4, HEK293 TRPC4beta/mu-opioid, 1 µM (AID 2637;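 active means calcium signal ratio cut to more than 3 SD under the fully stimulated control mean yet still positive, in both repeats and the primary screen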); details: Fluo4 calcium flux, DAMGO, at 1 µM; hits give high values
[7] = biological target: Short transient receptor potential channel 4 (Mus musculus) (UniProt Q9QUQ5); test: TRPC4 positive allosteric modulators, dose response, cell-based, HEK293 TRPC4/mu-opioid, Fluo-4 calcium, EC20 DAMGO (AID 434941;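 active means earlier screen potentiator hit that boosts the TRPC4 ion channel at some dose, with a dose response; inactive means no potentiation, no dose response, or not a prior hit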;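 further: calcium entry triggered by an EC20 dose of DAMGO at the co-expressed mu-opioid receptor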)
[8] = biological target: Short transient receptor potential channel 4 (Mus musculus) (UniProt Q9QUQ5); test: mouse TRPC4 channel inhibitors, dose response, cell-based, HEK293 TRPC4/mu-opioid, Fluo-4 calcium (AID 434942;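 active means primary screen inhibitor hit that blocks the TRPC4 channel at some tested dose, yielding a dose curve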)
[9] = biological target: Short transient receptor potential channel 6 (Mus musculus) (UniProt Q61143); test: inhibition of mouse TRPC6 channel, confirmation, selectivity assay for TRPC4 inhibitor project, cell-based, HEK293, membrane potential dye, duplicate (AID 434948;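 active means active in primary screen and both duplicates, each dropping signal beyond three positive-control SD with fluorescence still positive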); details: HEK293 TRPC6, membrane potential dye fluorescence, at 10 µM, stimulated with maximal-effect acetylcholine; hits give high values
Short transient receptor potential channel 6 (Mus musculus), sequence (Q61143 whole entry, looked up): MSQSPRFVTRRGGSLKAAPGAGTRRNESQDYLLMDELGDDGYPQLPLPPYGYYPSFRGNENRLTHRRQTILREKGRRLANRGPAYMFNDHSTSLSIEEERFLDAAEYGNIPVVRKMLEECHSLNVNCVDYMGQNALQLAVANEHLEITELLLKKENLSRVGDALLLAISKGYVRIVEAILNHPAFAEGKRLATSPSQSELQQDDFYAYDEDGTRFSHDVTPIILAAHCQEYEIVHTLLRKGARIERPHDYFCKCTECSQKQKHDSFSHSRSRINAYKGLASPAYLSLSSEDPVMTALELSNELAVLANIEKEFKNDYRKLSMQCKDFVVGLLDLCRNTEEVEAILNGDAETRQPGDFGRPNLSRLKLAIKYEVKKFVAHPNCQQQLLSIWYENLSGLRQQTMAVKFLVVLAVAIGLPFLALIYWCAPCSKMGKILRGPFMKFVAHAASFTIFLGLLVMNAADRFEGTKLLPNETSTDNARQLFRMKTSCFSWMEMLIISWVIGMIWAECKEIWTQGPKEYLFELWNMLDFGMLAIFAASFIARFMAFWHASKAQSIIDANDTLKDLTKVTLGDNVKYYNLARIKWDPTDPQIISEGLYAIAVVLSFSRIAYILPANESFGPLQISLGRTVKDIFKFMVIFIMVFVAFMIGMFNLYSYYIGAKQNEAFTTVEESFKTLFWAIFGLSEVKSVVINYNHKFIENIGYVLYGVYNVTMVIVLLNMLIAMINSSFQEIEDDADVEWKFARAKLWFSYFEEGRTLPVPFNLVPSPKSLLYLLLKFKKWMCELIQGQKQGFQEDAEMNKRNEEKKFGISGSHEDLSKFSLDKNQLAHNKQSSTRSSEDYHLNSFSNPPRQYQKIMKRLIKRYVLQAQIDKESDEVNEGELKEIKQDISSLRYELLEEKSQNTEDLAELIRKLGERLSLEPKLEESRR

[10] = biological target: Short transient receptor potential channel 6 (Mus musculus) (UniProt Q61143); test: activation of mouse TRPC6 channel, confirmation, selectivity assay for TRPC4 activator project, cell-based, HEK293, membrane potential dye, duplicate (AID 434950;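 active means membrane potential signal rise above negative control mean plus 3 SD in both duplicates, also active in the earlier TRPC4 screen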;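 on activation: 0% = buffer only wells and 100% = acetylcholine maximal-effect wells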); details: HEK293 TRPC6, membrane potential fluorescence, at 10 µM; hits give high values
[11] = biological target: Short transient receptor potential channel 6 (Mus musculus) (UniProt Q61143); test: TRPC6 potentiation by TRPC4 potentiator hits, confirmation, selectivity assay for TRPC4 potentiator project, HEK293 cells, membrane potential dye, duplicate (AID 434952;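 active means compound raising the membrane signal above positive-control mean plus 3 SD in both repeats, and a primary screen hit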); details: HEK293 TRPC6, membrane potential dye fluorescence, at 10 µM, maximal acetylcholine added after compound; hits give high values
[12] = biological target: Short transient receptor potential channel 4 (Mus musculus) (UniProt Q9QUQ5); test: calcium flux activators in TRPC4/5HT1a cells, counter-screen for TRPC4 activator project, cell-based, second counter screen, HEK293 TRPC4/5HT1a, Fluo-4 (AID 434977;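 active means calcium signal rise above buffer-control mean plus 5 SD in both duplicates, and also a hit in the primary screen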;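 on activation: plate controls were assay buffer for no effect and maximal serotonin response for full effect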); details: Fluo-4 calcium flux, at 10 µM; hits give high values
[13] = calcium flux inhibitors in TRPC4/5HT1a cells, confirmation, counter-screen for TRPC4 inhibitor project, cell-based, second counter screen, HEK293 TRPC4/5HT1a, Fluo-4 (AID 434978;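 active means primary screen active whose calcium signal fell more than 3 SD beyond the full-serotonin control mean in both duplicate plates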;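 further: serotonin given first at submaximal then at maximal dose after compound preincubation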); details: Fluo-4 calcium flux, at 10 µM, serotonin added to trigger calcium flux; hits give high values
[14] = system: TRPC4 (mouse), co-expressed with 5HT1a in HEK293; test: calcium flux potentiators in TRPC4/5HT1a cells, confirmation, counter-screen for TRPC4 potentiator project, cell-based, second counter screen, HEK293 TRPC4/5HT1a, Fluo-4 (AID 434979;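 active means signal rise over 3 SD above mean of control wells given weak agonist, in both repeats and first screen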); details: Fluo-4 calcium flux, at 10 µM, serotonin added at its EC20 dose; hits give high values
[15] = calcium flux activation in mu-opioid HEK293 cells, confirmation, counter-screen for TRPC4 activator project, cell-based, HEK293 mu-opioid receptor line (AID 449723); details: Fluo-4 calcium fluorescence, at 10 µM; hits give high values;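 further: counter screen cells carry the mu-opioid receptor alone and lack TRPC4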
[16] = calcium flux enhancement in mu-opioid HEK293 cells, confirmation, counter-screen for TRPC4 allosteric potentiator project, cell-based, HEK293 mu-opioid receptor line (AID 449724;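 active means calcium signal rise more than 3 SD above the low-dose agonist control mean, in both duplicate plates and the primary screen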); details: Fluo-4 calcium flux, at 10 µM, compound added before EC20 DAMGO stimulus; hits give high values

Measured: activation

Cc1csc2c(N3CCN(C(=O)Nc4ccc(Cl)c(Cl)c4)CC3)ncnc12
inactive: [2] | [3] | [4] | [5] | [6] | [7] | [8] | [9] | [10] | [11] | [13] | [14] | [15] | [16]
active: [1] 115% | [12] 40.3%

CCN1CCN(c2ccc(S(=O)(=O)N3CCOCC3)cc2NC(=O)c2ccccc2OC(F)F)CC1
active: [1] 204% | [2] 136% | [12] 77.8%
inactive: [3] | [4] | [5] | [6] | [7] | [8] | [9] | [10] | [11] | [13] | [14] | [15] | [16]

c1ccc(Cn2nnnc2C(c2cccnc2)N2CCN(C3CCCCC3)CC2)cc1 (stereo not given)
inactive: [2] | [3] | [4] | [5] | [6] | [7] | [8] | [9] | [11] | [13] | [14] | [15] | [16]
active: [1] 115% | [10] 47.5% | [12] 32.6%

CC1CC(C)CN(CCCNC(=O)c2csc3c2CCCCC3)C1 (stereo not given)
inactive: [2] | [3] | [4] | [5] | [6] | [7] | [8] | [9] | [11] | [13] | [14] | [15] | [16]
active: [1] 128% | [10] 87.5% | [12] 7.01%

CN(CCc1ccccn1)C(=O)CC1C(=O)NCCN1Cc1cccc(F)c1 (stereo not given)
inactive: [2] | [3] | [4] | [5] | [6] | [7] | [8] | [9] | [10] | [11] | [13] | [14] | [15] | [16]
active: [1] 214% | [12] 60.9%

COc1ccc(C(CNC(=O)c2cccc(NS(=O)(=O)c3ccc(Br)cc3)c2)N(C)C)cc1 (stereo not given)
active: [1] 253% | [2] 83% | [10] 35% | [12] 29.9%
inactive: [3] | [4] | [5] | [6] | [7] | [8] | [9] | [11] | [13] | [14] | [15] | [16]

Cn1c(N2CCN(C(=O)Nc3ccc(F)cc3)CC2)nc2ccccc21
active: [1] 51% | [12] 22.1%
inactive: [2] | [3] | [4] | [5] | [6] | [7] | [8] | [9] | [10] | [11] | [13] | [14] | [15] | [16]

OCC1(CCc2ccccc2)CCN(Cc2cccn2-c2cccnc2)CC1
active: [1] 56% | [10] 55%
inactive: [2] | [3] | [4] | [5] | [6] | [7] | [8] | [9] | [11] | [12] | [13] | [14] | [15] | [16]

Cc1ccccc1C(=O)NNC(=S)NC(=O)c1cccs1
inactive: [2] | [3] | [4] | [5] | [6] | [7] | [8] | [9] | [10] | [11] | [13] | [14] | [16]
active: [1] 139% | [12] 109% | [15] 30.1%

COc1ccc(-c2nn(-c3ccccc3C)cc2CNC(C)c2cn(C)nc2C)cc1F (stereo not given)
active: [1] 206% | [2] 74% | [10] 31%
inactive: [3] | [4] | [5] | [6] | [7] | [8] | [9] | [11] | [12] | [13] | [14] | [15] | [16]

CCCN(CCC)CCCNC(=O)CNC(=O)c1nn(-c2ccc(OC)cc2)c(=O)c2ccccc12
inactive: [2] | [3] | [4] | [5] | [6] | [7] | [8] | [9] | [10] | [11] | [13] | [14] | [15] | [16]
active: [1] 65% | [12] 24.9%

CCOC(=O)c1ccc(NC(=O)NCCc2cnc[nH]2)cc1
active: [1] 147% | [2] 136% | [10] 38% | [12] 90.7%
inactive: [3] | [4] | [5] | [6] | [7] | [8] | [9] | [11] | [13] | [14] | [15] | [16]

O=C(CCCCn1c(=O)[nH]c2ccccc2c1=O)NC1CCN(Cc2ccccc2)CC1
active: [10] 35%
inactive: [1] | [2] | [3] | [4] | [5] | [6] | [7] | [8] | [9] | [11] | [12] | [13] | [14] | [15] | [16]

Cc1csc2c(N3CCN(C(=S)Nc4ccc(C(F)(F)F)cc4)CC3)ncnc12
inactive: [3] | [4] | [5] | [6] | [7] | [8] | [9] | [10] | [11] | [13] | [14] | [15] | [16]
active: [1] 102% | [2] 55% | [12] 48.2%

CC(C)(C)C(=O)NC(=S)NNC(=O)c1sc2ccccc2c1Cl
inactive: [3] | [4] | [5] | [6] | [7] | [8] | [9] | [11] | [13] | [14] | [16]
active: [1] 323% | [2] 96% | [10] 36.5% | [12] 148% | [15] 136%
